One assay deals with Albumin (Bos taurus) (UniProt P02769). Nature of the assay: compounds binding labelled BSA control protein – biochemical, small-molecule microarray, Alexa647 label, 635/667 nm fluorescence, artefact control for SMM control protein annotation, profiling panel (AID 1118).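 Further: score merges 667 nm emission intensity and signal-to-noise per printed compound spot.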 The following applies: BSA-A647 binding, fluorescence 635 nm, higher = more signal.
Assay [1] can be described thus: probe aXIP binding to arrayed compounds – biochemical, NeuroSMM set, 635/667 nm fluorescence, primary screen (AID 1119).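 Further: probe is the protein aXip251-270 applied at 1 µg/mL to compound-printed slides; binding of probe to printed compounds measured as 667 nm fluorescence plus signal to noise.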 The following applies: small-molecule microarray, higher = more signal, called active from +8 up or from −8 down.
A short description of assay [2]: probe aNOTCH3 binding on compound microarray – biochemical, small-molecule microarray, 635/667 nm fluorescence, primary screen (AID 1120).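 Further: probe is a biotin-tagged antibody raised against NOTCH3 rather than NOTCH3 protein; score merges spot fluorescence near 667 nm with spot signal to noise.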 The following applies: higher = more signal.
Assay [3] is described as follows: probe aNOTCH2 binding on compound microarray – biochemical, small-molecule microarray, 635/667 nm fluorescence, primary screen (AID 1121).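 Further: score merges feature fluorescence read at 667 nm with its signal to noise.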 The following applies: higher = more signal.
Assay [4] deals with Carbonic anhydrase 2 (Homo sapiens) (UniProt P00918). The experiment in a line: compounds binding carbonic anhydrase 2 – biochemical, small-molecule microarray, Alexa647-labelled CAII, profiling panel (AID 1122). The following applies: CAII-A647 binding fluorescence, higher = more signal.
Assay [5] is described as follows: COS7 lysate on small-molecule microarray, probe aHis, 635 nm (AID 1123).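 Further: z-score combines 667nm fluorescence intensity with signal-to-noise per printed compound spot.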 The following applies: COS7 cell lysate, fluorescence, higher = more signal.
Assay [6] can be described thus: probe aLAP1 signal on lysate-treated microarray – cell lysate, small-molecule microarray, COS7 lysate, primary screen (AID 1124).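 Further: lysate comes from COS7 cells expressing LAP1 and is applied at 0.3 µg/mL; score merges spot fluorescence near 667 nm with signal-to-noise over triplicate slides.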 The settings on record: probe aLAP1, fluorescence, higher = more signal.
In another assay the test system is Sam68 (KHDRBS1). The experiment in a line: compounds binding KHDRBS1 protein – biochemical, small-molecule microarray, 635 nm fluorescence, primary screen (AID 1125).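 Further: score merges 667 nm channel intensity with signal to noise over triplicate slides.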 The settings on record: higher = more signal.
Assay [7] has as its system Chordin-like protein 2 (CHRDL2). The experiment in a line: compounds binding chordin-like 2 – biochemical, small-molecule microarray, 635 nm fluorescence, primary screen (AID 1126).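 Further: printed compound slides probed with Chrdl2 protein at 4 µg/mL for 1 h at 4 C; score merges 667 nm emission intensity with signal to noise over three replicate slides.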 The following applies: fluorescence 635 nm, higher = more signal.
Assay [8] has as its target Concanavalin-A (Canavalia ensiformis) (UniProt P02866). The experiment in a line: compounds binding concanavalin A lectin – biochemical, small-molecule microarray, Alexa647 label, 635 nm, artefact control for SMM control protein annotation, primary screen (AID 1127).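 Further: z combines 667 nm emission intensity with signal-to-noise across three replicate slides.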 The following applies: ConA-A647 binding fluorescence, higher = more signal.
The nature of assay [9]: compounds binding Alexa647 anti-His antibody – biochemical, small-molecule microarray, 635 nm fluorescence, artefact control for SMM control protein annotation, primary screen (AID 1128).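 Further: score merges feature fluorescence with signal-to-noise for each printed compound spot.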 The following applies: higher = more signal.
Assay [10] has as its system Human papillomavirus type 1a E7 protein (residues 1-88). Nature of the assay: HPV1a E7 small-molecule binders, primary screen, biochemical, small-molecule microarray, residues 1-88, 635 nm (AID 1129). The settings on record: small-molecule microarray binding, fluorescence 635 nm; higher = more signal.
The target in assay [11] is Focal adhesion kinase 1 (Homo sapiens) (UniProt Q05397). Nature of the assay: PTK2 protein binding on printed compound slides – biochemical, small-molecule microarray, 635/667 nm fluorescence, BSA, DTT, primary screen (AID 1130).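 Further: composite of spot emission at 667 nm and signal to noise over triplicate slides.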 The settings on record: 635 nm fluorescence, higher = more signal.
Sequence of Focal adhesion kinase 1 (Homo sapiens) (Q05397 whole entry, looked up): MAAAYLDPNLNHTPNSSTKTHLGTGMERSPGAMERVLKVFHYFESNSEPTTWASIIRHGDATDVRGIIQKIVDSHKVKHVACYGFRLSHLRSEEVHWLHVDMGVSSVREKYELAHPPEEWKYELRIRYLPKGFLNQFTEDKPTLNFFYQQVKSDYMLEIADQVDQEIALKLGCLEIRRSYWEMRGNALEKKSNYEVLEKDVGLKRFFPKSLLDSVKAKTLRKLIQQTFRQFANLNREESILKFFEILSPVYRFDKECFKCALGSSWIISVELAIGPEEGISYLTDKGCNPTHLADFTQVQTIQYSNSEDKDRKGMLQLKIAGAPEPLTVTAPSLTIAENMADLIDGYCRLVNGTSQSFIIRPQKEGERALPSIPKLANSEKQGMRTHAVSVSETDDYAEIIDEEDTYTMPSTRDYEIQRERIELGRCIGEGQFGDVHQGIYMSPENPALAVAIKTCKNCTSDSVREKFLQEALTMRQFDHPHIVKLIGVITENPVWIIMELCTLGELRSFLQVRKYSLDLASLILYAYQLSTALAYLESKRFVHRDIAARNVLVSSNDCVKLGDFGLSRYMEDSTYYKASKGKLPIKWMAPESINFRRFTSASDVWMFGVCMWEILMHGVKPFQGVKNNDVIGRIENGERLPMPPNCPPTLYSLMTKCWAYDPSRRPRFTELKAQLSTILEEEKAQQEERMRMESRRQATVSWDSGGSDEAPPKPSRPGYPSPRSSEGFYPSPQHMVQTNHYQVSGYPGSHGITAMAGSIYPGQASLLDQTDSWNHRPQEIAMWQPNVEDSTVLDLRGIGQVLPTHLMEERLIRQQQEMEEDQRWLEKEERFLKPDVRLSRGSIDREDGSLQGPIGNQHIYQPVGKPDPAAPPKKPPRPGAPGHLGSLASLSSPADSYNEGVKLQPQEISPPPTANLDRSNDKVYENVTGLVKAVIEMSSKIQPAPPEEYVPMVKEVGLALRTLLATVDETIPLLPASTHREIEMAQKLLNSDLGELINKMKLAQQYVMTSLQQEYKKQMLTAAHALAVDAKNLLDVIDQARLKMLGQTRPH
The test system of assay [12] is Fibrinogen (Alexa647-labelled). Nature of the assay: Alexa647-fibrinogen binding to printed small molecules – biochemical, small-molecule microarray, 635/667 nm fluorescence, artefact control for SMM control-protein annotation, profiling panel (AID 1131).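 Further: z-score merges 667 nm fluorescence with per-spot signal-to-noise over triplicate slides.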 The following applies: fibrinogen-A647 binding fluorescence, higher = more signal.
Assay [13] deals with Follistatin (Homo sapiens) (UniProt P19883). Nature of the assay: FST protein binding to printed compounds – biochemical, small-molecule microarray, 635/667 nm fluorescence, primary screen (AID 1132). The following applies: 635 nm fluorescence, higher = more signal.
Sequence of Follistatin (Homo sapiens) (P19883 whole entry, looked up): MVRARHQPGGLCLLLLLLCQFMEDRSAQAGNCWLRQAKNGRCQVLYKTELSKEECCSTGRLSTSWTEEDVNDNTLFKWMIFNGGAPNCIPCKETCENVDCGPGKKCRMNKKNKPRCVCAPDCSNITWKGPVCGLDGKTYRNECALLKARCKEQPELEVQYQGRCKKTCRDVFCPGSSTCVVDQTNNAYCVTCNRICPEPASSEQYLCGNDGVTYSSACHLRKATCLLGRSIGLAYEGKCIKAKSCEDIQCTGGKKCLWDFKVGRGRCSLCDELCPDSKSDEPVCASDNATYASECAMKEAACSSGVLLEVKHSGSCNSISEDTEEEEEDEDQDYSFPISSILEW
Assay [14] concerns the target Fibroblast growth factor 2 (Homo sapiens) (UniProt P09038). Nature of the assay: basic fibroblast growth factor binding to printed compounds – biochemical, small-molecule microarray, 635/667 nm fluorescence, primary screen (AID 1133). The settings on record: FGF2, fluorescence 635/667, higher = more signal.
Assay [15] can be described thus: JC-1 mitochondrial potential readout, lung cancer cells – cell-based, A549, JC-1 fluorescence, basal, 24 h, 100 nL, profiling panel (AID 1138).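 Further: A549 lung adenocarcinoma cells under basal conditions with no added stimulus; test concentration not given here.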 The settings on record: higher = more signal.
The subject of the next assay is Lefty1. The experiment in a line: Lefty1 protein binding to printed compounds – biochemical, small-molecule microarray, 635/667 nm fluorescence, primary screen (AID 1139). The following applies: fluorescence 635/667, higher = more signal.
The subject of assay [16] is wheat germ agglutinin (Triticum aestivum), Alexa647-labelled. The experiment in a line: Alexa647-WGA lectin binding to printed small molecules – biochemical, small-molecule microarray, 635/667 nm fluorescence, artefact control for SMM control-protein annotation, profiling panel (AID 1140).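 Further: score merges 667 nm feature emission with signal to noise over triplicate slides.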 The settings on record: WGA-A647 binding, 635 nm fluorescence, higher = more signal.

Assay [17] addresses Luciferin 4-monooxygenase (Photinus pyralis) (UniProt P08659). Nature of the assay: inhibition of purified Photinus pyralis luciferase – biochemical, luminescence, purified enzyme, 2006 set, primary screen (AID 1141).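 Further: cell-free assay with purified firefly luciferase at 100 ng per well in PBS; test concentration not given here.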 The following applies: purified firefly luciferase, SteadyGlo luminescence, 30 min; higher = more signal, called active from +8 up or from −8 down.

The source made the active and inactive calls.

Sequence of Concanavalin-A (Canavalia ensiformis) (P02866 whole entry, looked up): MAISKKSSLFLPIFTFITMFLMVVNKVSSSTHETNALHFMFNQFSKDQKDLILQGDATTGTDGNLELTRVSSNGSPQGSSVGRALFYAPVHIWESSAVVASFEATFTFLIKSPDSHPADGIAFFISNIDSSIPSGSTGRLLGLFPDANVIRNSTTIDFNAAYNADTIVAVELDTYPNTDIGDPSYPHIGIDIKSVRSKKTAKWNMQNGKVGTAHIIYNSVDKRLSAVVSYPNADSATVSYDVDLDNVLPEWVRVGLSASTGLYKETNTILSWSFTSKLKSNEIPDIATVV
Sequence of Fibroblast growth factor 2 (Homo sapiens) (P09038 whole entry, looked up): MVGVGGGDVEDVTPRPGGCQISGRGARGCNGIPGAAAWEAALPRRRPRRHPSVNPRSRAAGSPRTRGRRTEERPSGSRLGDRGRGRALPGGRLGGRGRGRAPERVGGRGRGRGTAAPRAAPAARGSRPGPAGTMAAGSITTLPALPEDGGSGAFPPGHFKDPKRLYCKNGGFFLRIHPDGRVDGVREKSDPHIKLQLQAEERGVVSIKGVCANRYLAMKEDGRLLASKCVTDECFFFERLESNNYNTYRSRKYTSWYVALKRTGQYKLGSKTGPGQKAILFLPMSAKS
Sequence of Luciferin 4-monooxygenase (Photinus pyralis) (P08659 whole entry, looked up): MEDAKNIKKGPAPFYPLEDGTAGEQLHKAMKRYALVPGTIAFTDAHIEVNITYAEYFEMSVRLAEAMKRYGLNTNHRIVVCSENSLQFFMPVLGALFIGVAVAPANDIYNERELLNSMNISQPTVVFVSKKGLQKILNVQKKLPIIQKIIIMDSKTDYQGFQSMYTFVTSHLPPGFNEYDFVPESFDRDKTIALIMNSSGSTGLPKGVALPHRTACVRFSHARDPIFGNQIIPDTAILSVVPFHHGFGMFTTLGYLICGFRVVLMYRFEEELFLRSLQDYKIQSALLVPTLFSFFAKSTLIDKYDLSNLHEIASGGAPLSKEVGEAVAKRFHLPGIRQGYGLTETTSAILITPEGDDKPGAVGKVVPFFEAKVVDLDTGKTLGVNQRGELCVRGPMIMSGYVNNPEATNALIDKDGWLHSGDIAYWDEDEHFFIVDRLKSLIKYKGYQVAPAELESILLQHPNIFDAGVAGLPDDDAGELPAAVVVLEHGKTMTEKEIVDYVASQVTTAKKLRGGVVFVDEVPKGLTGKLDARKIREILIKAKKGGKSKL
Sequence of Albumin (Bos taurus) (P02769 whole entry, looked up): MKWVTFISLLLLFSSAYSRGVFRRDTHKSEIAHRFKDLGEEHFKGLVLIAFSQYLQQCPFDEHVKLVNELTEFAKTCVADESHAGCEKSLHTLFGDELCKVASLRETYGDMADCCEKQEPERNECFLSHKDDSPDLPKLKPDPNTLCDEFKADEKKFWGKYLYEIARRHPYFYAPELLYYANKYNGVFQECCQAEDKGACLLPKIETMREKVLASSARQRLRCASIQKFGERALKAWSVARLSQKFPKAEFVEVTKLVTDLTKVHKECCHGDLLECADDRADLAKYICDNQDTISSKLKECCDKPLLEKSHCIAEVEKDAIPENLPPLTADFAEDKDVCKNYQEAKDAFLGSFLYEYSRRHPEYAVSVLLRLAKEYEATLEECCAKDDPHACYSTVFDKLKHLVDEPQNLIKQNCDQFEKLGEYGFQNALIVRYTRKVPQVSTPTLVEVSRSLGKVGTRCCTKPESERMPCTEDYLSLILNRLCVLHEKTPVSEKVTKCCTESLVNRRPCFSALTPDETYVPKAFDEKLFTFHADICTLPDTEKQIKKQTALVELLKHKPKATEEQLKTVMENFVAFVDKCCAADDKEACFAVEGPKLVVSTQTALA

On to `O=C(NCc1ccccc1)[C@@H]1c2ccccc2C(=O)N(Cc2cc(F)cc(C(F)(F)F)c2)[C@H]1c1ccc(CO)cc1`, for which the composite z-score with Albumin (Bos taurus) is 0.491; in [2], -0.0477; in assay [3], -0.124; in assay [4], 0.589; in assay [5] it was 1.67; in assay [6] it was 0.662. In addition, the composite z-score with Sam68 (KHDRBS1) was found to be 1.27; in assay [7], 0.161; in [8] it was 0.769; in [9], 2.54; in [10], 1.19; in assay [11], 0.187. In addition, the composite z-score in assay [12] was determined as 0.571; in assay [13] it was 1.27; in assay [14], 0.339; in the assay with Lefty1 it was 0.61; in [16], 0.144. Also, the composite Z-score in assay [1] was 0.318 (inactive). The z-score in [15] was 1.45; in assay [17] it was -1.13 (inactive).
As to `O=C1O[C@H](c2ccccc2)[C@H](c2ccccc2)N2[C@H]1[C@@H](C(=O)NC[C@H](O)c1ccccc1)[C@]1(C(=O)Nc3ccc(C#CC4=CCCCC4)cc31)[C@H]2c1ccc(O)cc1`, the composite z-score is 0.296 with Albumin (Bos taurus); 0.0112 in assay [2]; -0.124 in [3]; 0.397 in [4]; 1.98 in assay [5]; 0.826 in assay [6]. The composite z-score was found to be 1.29 in the assay with Sam68 (KHDRBS1); 0.594 in assay [7]; 1.09 in [8]; 1.86 in [9]; 1.17 in [10]; 0.191 in [11]. Besides, the composite z-score was 0.826 in assay [12]; 1.35 in assay [13]; 1.59 in assay [14]; 0.82 with Lefty1; 0.331 in assay [16]. Moreover, in assay [1], the composite Z-score is -1.22 (inactive). The z-score in assay [15] was -1.38; in [17] it was -1.5 (inactive).
Regarding `COC(=O)[C@@]1(Cc2ccc(F)cc2)[C@H]2c3cc(C(=O)N(C)C)n(CCCNc4ccc(C(F)(F)F)cc4Cl)c3C[C@H]2CN1C(=O)c1ccccc1`, the composite z-score with Albumin (Bos taurus) stood at 1.03; in [2], 0.568; in [3], 0.116; in assay [4] it was 0.778; in [5], 2.87; in assay [6] it was 0.12. Besides, the composite z-score was 1.3 in the assay on Sam68 (KHDRBS1); -0.841 in assay [7]; 1.17 in assay [8]; 2.17 in assay [9]; 1.24 in assay [10]; 0.903 in [11]. In addition, the composite z-score in assay [12] was 1.01; in [13] it was 0.543; in [14], -0.123; in the assay on Lefty1, 0.0748; in assay [16] it was 1.3. In [1], the composite Z-score is -0.214 (inactive). Also, the z-score was 0.284 in assay [15] and 0.579 (inactive) in assay [17].
For the compound `COC(=O)C(CC#Cc1ccc2c(c1)[C@]1(C(=O)N2)[C@H](C(=O)N2CCCCCCC2)[C@H]2C(=O)O[C@H](c3ccccc3)[C@H](c3ccccc3)N2[C@@H]1c1ccccc1OCCO)C(=O)OC`, the composite z-score in the assay with Albumin (Bos taurus) worked out at 0.678; in assay [2], 2.26; in assay [3], 1.16; in assay [4], 1.08; in [5] it was 5.41; in [6] it was 1.58. The composite z-score is 1.32 with Sam68 (KHDRBS1); 1.68 in assay [7]; 0.916 in [8]; 3 in [9]; 1.35 in [10]; 4.24 in assay [11]. For the same compound, the composite z-score in [12] was 0.654; in assay [13] it was 1.56; in assay [14], 0.197; in the assay with Lefty1 it was 1.89; in [16], 1.73. The composite Z-score in assay [1] is 10.6 (active). The z-score in assay [15] is -1.08; in assay [17] it was -0.525 (inactive).
For the compound `C[N+](C)(C)CCCC[C@@H]1NC(=O)[C@H]2C[C@@H](C(=O)O)[C@@H](c3cccc(OCCO)c3)N2C1=O`, the composite z-score came out at 0.969 with Albumin (Bos taurus); 1.14 in [2]; 0.402 in assay [3]; 0.758 in [4]; 3.12 in assay [5]; 1.07 in assay [6]. For the same compound, the composite z-score with Sam68 (KHDRBS1) amounted to 1.31; in assay [7], 1.17; in assay [8], 1.22; in assay [9] it was 3.61; in assay [10] it was 1.21; in assay [11] it was 2.21. For the same compound, the composite z-score is 0.973 in [12]; 1.15 in assay [13]; 0.9 in assay [14]; 0.804 with Lefty1; 1.57 in assay [16]. Also, the composite Z-score in [1] is 3.73 (inactive). For the same compound, the z-score in [15] was 0.455; in [17] it was -0.317 (inactive).
In the case of `O=c1cccc(-c2ccccc2)o1`, the composite z-score with Albumin (Bos taurus) is 0.66; in assay [2], -0.0933; in [3] it was -0.0974; in [4] it was 0.51; in assay [5], -0.295; in [6] it was -0.0258. The composite z-score was -1.1 in the assay with Sam68 (KHDRBS1); 0.223 in assay [7]; -0.234 in [8]; -0.192 in assay [9]; -0.377 in assay [10]; 0.192 in [11]. Further, the composite z-score was -0.468 in assay [12]; 0.145 in assay [13]; -0.417 in [14]; -0.57 with Lefty1; 0.143 in assay [16]. For the same compound, the composite Z-score in assay [1] is 2.27 (inactive). For the same compound, the z-score in assay [15] is 0.103; in assay [17], 0.616 (inactive).

For the origin of these results see PubChem BioAssay.
